Reference: PubChem BioAssay AID1159580 (chemical genetic matrix, 2015)
About 2,000 (36%) of roughly 5,500 compounds were called active. Another 18% or so got no clear call; they are omitted. Cut-off read from the data, not from the text of the source: active = normalized growth mostly below about 0.91 (no sharp cut-off); inconclusive = no clear call, values can overlap the other calls; inactive = mostly above about 0.92. The list shows a part of the results.

Assay: chemical genetic growth profiling, strain panel (AID 1159580);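 note: tested at 20 µM; growth read once vehicle control cultures reached saturation at 30 °C; 1 = growth at the plate median or of vehicle wells; lower values mean less growth of the strain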
Conditions: growth OD

Measured: normalized growth

Oc1cc(O)c2c(c1)O[C@H](c1ccc(O)c(O)c1)[C@H](O)C2
inactive: S. cerevisiae deletion strains, locus YJR043C, strain POL32, stronger effect = lower value 1.07 | S. cerevisiae deletion strains, locus YJR066W, strain TOR1, stronger effect = lower value 0.94 | S. cerevisiae deletion strains, locus YKL009W, strain mrt4, stronger effect = lower value 0.972 | S. cerevisiae deletion strains, locus YKL068W, stronger effect = lower value 0.979 | S. cerevisiae deletion strains, locus YKL085W, strain MDH1 (second series), stronger effect = lower value 0.981 | S. cerevisiae deletion strains, locus YKL085W, strain MDH1, stronger effect = lower value 0.981 | S. cerevisiae deletion strains, locus YKL160W, strain elf1, stronger effect = lower value 1 | S. cerevisiae deletion strains, locus YKR001C, strain vps1, stronger effect = lower value 1 | S. cerevisiae deletion strains, locus YKR026C, strain gcn3, stronger effect = lower value 1 | S. cerevisiae deletion strains, locus YKR091W, strain srl3, stronger effect = lower value 0.999 | S. cerevisiae deletion strains, locus YLL001W, strain dnm1, stronger effect = lower value 0.994 | S. cerevisiae deletion strains, locus YLL026W, stronger effect = lower value 1.01 | S. cerevisiae deletion strains, locus YLL041C, strain sdh2, stronger effect = lower value 1.01 | S. cerevisiae deletion strains, locus YLR027C, strain aat2, stronger effect = lower value 0.996 | S. cerevisiae deletion strains, locus YLR039C, strain RIC1, stronger effect = lower value 1.08 | S. cerevisiae deletion strains, locus YLR058C, strain SHM2, stronger effect = lower value 1.01 | S. cerevisiae deletion strains, locus YLR102C, strain apc9, stronger effect = lower value 0.982 | S. cerevisiae deletion strains, locus YLR113W, strain HOG1, stronger effect = lower value 1.02 | S. cerevisiae deletion strains, locus YLR221C, strain rsa3, stronger effect = lower value 1.04 | S. cerevisiae deletion strains, locus YLR258W, strain gsy2, stronger effect = lower value 1.01 | S. cerevisiae deletion strains, locus YLR262C, strain YPT6 (second series), stronger effect = lower value 0.997 | S. cerevisiae deletion strains, locus YLR262C, strain YPT6, stronger effect = lower value 1.06 | S. cerevisiae deletion strains, locus YLR268W, strain sec22, stronger effect = lower value 0.979 | S. cerevisiae deletion strains, locus YLR320W, strain mms22, stronger effect = lower value 1.05 | S. cerevisiae deletion strains, locus YLR330W, strain CHS5, stronger effect = lower value 1.01 | S. cerevisiae deletion strains, locus YLR342W, strain FKS1 (second series), stronger effect = lower value 1.04 | S. cerevisiae deletion strains, locus YLR342W, strain FKS1, stronger effect = lower value 1.01 | S. cerevisiae deletion strains, locus YLR357W, strain rsc2, stronger effect = lower value 0.992 | S. cerevisiae deletion strains, locus YLR370C, strain arc18, stronger effect = lower value 1.01 | S. cerevisiae deletion strains, locus YLR371W, strain rom2, stronger effect = lower value 0.975 | S. cerevisiae deletion strains, locus YLR384C, strain iki3, stronger effect = lower value 0.995 | S. cerevisiae deletion strains, locus YLR418C, strain cdc73, stronger effect = lower value 1.03 | S. cerevisiae deletion strains, locus YML016C, strain PPZ1, stronger effect = lower value 0.992 | S. cerevisiae deletion strains, locus YML032C, strain rad52, stronger effect = lower value 1.01 | S. cerevisiae deletion strains, locus YML120C, strain ndi1, stronger effect = lower value 0.996 | S. cerevisiae deletion strains, locus YML124C, strain tub3, stronger effect = lower value 0.992 | S. cerevisiae deletion strains, locus YMR058W, strain fet3, stronger effect = lower value 1.02 | S. cerevisiae deletion strains, locus YMR078C, strain ctf18, stronger effect = lower value 0.977 | S. cerevisiae deletion strains, locus YMR125W, strain sto1, stronger effect = lower value 1 | S. cerevisiae deletion strains, locus YMR129W, stronger effect = lower value 1 | S. cerevisiae deletion strains, locus YMR205C, strain PFK2, stronger effect = lower value 1.03 | S. cerevisiae deletion strains, locus YMR223W, strain ubp8, stronger effect = lower value 1 | S. cerevisiae deletion strains, locus YMR231W, strain pep5, stronger effect = lower value 0.981 | S. cerevisiae deletion strains, locus YMR307W, strain GAS1, stronger effect = lower value 1.22 | S. cerevisiae deletion strains, locus YNL067W, strain RPL9B, stronger effect = lower value 0.971 | S. cerevisiae deletion strains, locus YNL071W, strain lat1, stronger effect = lower value 1.01 | S. cerevisiae deletion strains, locus YNL183C, strain NPR1, stronger effect = lower value 0.95 | S. cerevisiae deletion strains, locus YNL209W, strain ssb2, stronger effect = lower value 0.994 | S. cerevisiae deletion strains, locus YNL233W, strain BNI4, stronger effect = lower value 1.01 | S. cerevisiae deletion strains, locus YNL248C, strain rpa49, stronger effect = lower value 1 | S. cerevisiae deletion strains, locus YNL250W, strain rad50, stronger effect = lower value 0.937 | S. cerevisiae deletion strains, locus YNL271C, strain bni1, stronger effect = lower value 0.984 | S. cerevisiae deletion strains, locus YNL298W, strain CLA4, stronger effect = lower value 1.01 | S. cerevisiae deletion strains, locus YNL307C, strain MCK1, stronger effect = lower value 0.977 | S. cerevisiae deletion strains, locus YNL322C, strain KRE1 (second series), stronger effect = lower value 1.01 | S. cerevisiae deletion strains, locus YNL322C, strain KRE1, stronger effect = lower value 1.01 | S. cerevisiae deletion strains, locus YNR049C, strain mso1, stronger effect = lower value 1.01 | S. cerevisiae deletion strains, locus YNR052C, strain pop2, stronger effect = lower value 0.991 | S. cerevisiae deletion strains, locus YOL006C, strain TOP1, stronger effect = lower value 1.03 | S. cerevisiae deletion strains, locus YOL012C, strain htz1 1.18 | S. cerevisiae deletion strains, locus YOL147C, strain pex11, stronger effect = lower value 0.998 | S. cerevisiae deletion strains, locus YOR001W, strain rrp6, stronger effect = lower value 1.04 | S. cerevisiae deletion strains, locus YOR061W, strain CKA2, stronger effect = lower value 0.998 | S. cerevisiae deletion strains, locus YOR069W, strain VPS5, stronger effect = lower value 0.999 | S. cerevisiae deletion strains, locus YOR070C, strain gyp1, stronger effect = lower value 1 | S. cerevisiae deletion strains, locus YOR080W, strain dia2, stronger effect = lower value 1.01 | S. cerevisiae deletion strains, locus YOR083W, strain WHI5, stronger effect = lower value 1.01 | S. cerevisiae deletion strains, locus YOR106W, strain vam3, stronger effect = lower value 1.03 | S. cerevisiae deletion strains, locus YOR136W, strain idh2, stronger effect = lower value 0.985 | S. cerevisiae deletion strains, locus YOR144C, strain elg1, stronger effect = lower value 1.01 | S. cerevisiae deletion strains, locus YOR184W, strain ser1, stronger effect = lower value 1 | S. cerevisiae deletion strains, locus YOR231W, strain MKK1, stronger effect = lower value 0.992 | S. cerevisiae deletion strains, locus YOR265W, strain rbl2, stronger effect = lower value 1.02 | S. cerevisiae deletion strains, locus YOR270C, strain vph1, stronger effect = lower value 1.08 | S. cerevisiae deletion strains, locus YOR290C, strain snf2, stronger effect = lower value 0.99 | S. cerevisiae deletion strains, locus YOR316C, strain cot1, stronger effect = lower value 0.989 | S. cerevisiae deletion strains, locus YPL051W, strain arl3, stronger effect = lower value 1.01 | S. cerevisiae deletion strains, locus YPL078C, strain atp4, stronger effect = lower value 1.03 | S. cerevisiae deletion strains, locus YPL106C, strain sse1, stronger effect = lower value 1.01 | S. cerevisiae deletion strains, locus YPL240C, strain hsp82, stronger effect = lower value 1.01 | S. cerevisiae deletion strains, locus YPL256C, strain CLN2, stronger effect = lower value 0.98 | S. cerevisiae deletion strains, locus YPR119W, strain clb2, stronger effect = lower value 0.978 | S. cerevisiae deletion strains, locus YPR141C, strain kar3, stronger effect = lower value 0.976 | S. cerevisiae deletion strains, locus YPR163C, strain tif3, stronger effect = lower value 0.991 | S. cerevisiae deletion strains, locus YPR167C, strain met16, stronger effect = lower value 0.987 | S. cerevisiae deletion strains, strain wtn01, stronger effect = lower value 0.992 | S. cerevisiae strains, strain wild type, stronger effect = lower value 1.01
